High-throughput results as filed in PubChem.
A selection: hits, their analogues and other compounds. The true share with any hit is near 3.4%.
FBW7 activator = human FBW7 E3 ligase activation, primary screen | normalized activity (activation), % at 26.1 µM | AlphaScreen FBW7–phospho-cyclin E peptide binding, activator screen | actives 0.13% (n = 650,000); in the data active = normalized activity above about 1.9%;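 also: purified mutant Fbw7 with reduced substrate affinity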
GPR151 activ = human GPR151 activation; Q8TDV0; PathHunter beta-arrestin GPR151 cells, luminescence; activation, % at 11.2 µM; actives 1% (n = 650,000); AID 1508602; in the data active = activation above about 4.9%
Target sequence (Q8TDV0 whole entry, looked up): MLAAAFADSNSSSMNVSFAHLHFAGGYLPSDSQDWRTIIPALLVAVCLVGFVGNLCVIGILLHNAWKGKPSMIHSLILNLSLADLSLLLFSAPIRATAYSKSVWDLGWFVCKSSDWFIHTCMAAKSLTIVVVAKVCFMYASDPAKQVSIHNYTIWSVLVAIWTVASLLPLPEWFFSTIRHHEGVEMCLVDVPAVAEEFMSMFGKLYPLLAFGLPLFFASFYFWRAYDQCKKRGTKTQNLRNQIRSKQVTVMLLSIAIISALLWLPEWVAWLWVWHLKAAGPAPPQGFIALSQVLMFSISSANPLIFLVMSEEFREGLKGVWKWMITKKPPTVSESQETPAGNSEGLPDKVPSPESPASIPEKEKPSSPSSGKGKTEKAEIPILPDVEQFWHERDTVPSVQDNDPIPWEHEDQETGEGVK
MITF primary = inhibitors of human MITF; O75030; AlphaScreen MITF homodimerization, bead proximity signal; inhibition, % at 2.6 µM; actives 0.91% (n = 650,000); AID 1259374; in the data active = inhibition above about 50%
TEAD-YAP block = TEAD-YAP interaction inhibition; actives 1.4% (n = 640,000); inhibition, % at 9.12 µM; HEK-TIYL cells, TEAD-Gal4/YAP UAS-luciferase luminescence; AID 1259422; in the data active = inhibition above about 32%
Hits are given with their value; – = inactive; · = not tested or not shown.

SMILES | FBW7 activator | GPR151 activ | MITF primary | TEAD-YAP block
CC(C)c1ccc(OCc2cccc(C(=O)NCCN(C)C)c2)cc1 | – | – | – | 86
CCN1C(=O)/C(=C/c2cc3c(cc2[N+](=O)[O-])OCO3)C(=O)NC1=S | – | – | 74.4 | –
Cc1ccc(-c2cc(C(=O)N3CCOCC3)c3ccccc3n2)cc1 | – | – | – | –
Oc1c(C(c2cccnc2)N2CCCCC2)ccc2cccnc12 (configuration not stated) | – | – | 92.3 | –
CC(C)N(CCNc1nc(NC2CCC(O)CC2)nc2c1ncn2-c1ccsc1)C(C)C (configuration not stated) | – | – | – | 74
CCOCCOC(=O)c1ccc(NC(=O)c2ccccc2Br)cc1 | – | – | – | –
CC1CCN(c2cc(NCCO)c3c4c(onc24)-c2ccccc2C3=O)CC1 | – | – | – | –
Cn1nnc(-c2nc(N3CCOCC3)nc(N3CCOCC3)n2)n1 | – | – | – | –
Nc1ccc(Oc2ccc3c(c2)C(=O)N(CCO)C3=O)cc1 | – | – | – | 42.2
C[C@@H](O)CCC[C@H](O)/C=C/C1=C(C/C=C\CCCC(=O)O)C(=O)CC1 | · | – | – | ·
Cc1ccc2onc(CC(=O)N3CCCC3)c2c1 | – | – | – | –
Cc1nc2c3ccccc3nc(SCC(=O)Nc3cc(C)[nH]n3)n2n1 | – | – | – | 56
CCc1ccc2nc(N3CCC(C(=O)N4CCCC4)CC3)sc2c1 | – | – | – | 48
COc1ccc(OC)c(-n2c(C)cc(/C=C3/C(=N)N4C=C(C)SC4=NC3=O)c2C)c1 | – | – | – | 47.1
Cc1ccc(C(=O)c2oc3ccc(N)cc3c2C)cc1 | – | – | – | 54
c1ccc2c(NC3CC3)nc(N3CCCC3)nc2c1 | – | – | – | 32
Cc1c(NC(=O)C2CCN(C(=O)Nc3ccccc3)CC2)c(=O)n(-c2ccccc2)n1C | – | – | – | –
CCc1c(C)nc2cc(-c3ccc(OC)c(OC)c3)nn2c1NCCO | – | – | – | –
CCOC(=O)c1c(NC(=O)Cn2nc([N+](=O)[O-])c(Cl)c2C)sc2c1CCC(C(C)(C)C)C2 (configuration not stated) | – | – | – | –
O=c1c(-c2nncn2-c2ccccc2)coc2c(O)c(O)ccc12 | – | – | 53 | –
Cc1ccc(S(=O)(=O)N(CC(=O)N2CCN(C)CC2)c2cccc(Cl)c2C)cc1 | – | – | – | –
COc1cc(/C=C(\CC(=O)O)c2nc3ccccc3s2)cc(OC)c1 | – | – | – | –
O=C(Nc1cc([N+](=O)[O-])ccc1F)c1ccc(Br)cc1 | – | – | – | 39
CCOC(=O)c1[nH]c2c(c1C)C(=O)CC(c1ccco1)C2 (configuration not stated) | – | – | – | 58.4
CCC(Sc1ccc2nnc(-c3ccccn3)n2n1)C(=O)OC (configuration not stated) | 7.2 | – | – | –
SMILES | FBW7 activator | GPR151 activ | MITF primary | TEAD-YAP block
O=C(NCCOc1ccccc1)c1ccc2nc(N3CCOCC3)sc2c1 | – | 5.8 | – | –
COc1cc(/C=C2\C(=O)N(c3ccccc3)N=C2C)cc([N+](=O)[O-])c1O | – | – | – | –
N=c1sc2c(n1CC(=O)c1ccc(F)cc1)CCCC2 | – | – | – | 56
CS(=O)(=O)Nc1cccc(-c2ccnc(Nc3ccc(CC(N)=O)cc3)n2)c1 | – | – | – | 37
Oc1c(C(c2ccc(Br)cc2)N2CCOCC2)ccc2cccnc12 (configuration not stated) | – | – | – | 73
CCCOCCOC(=O)c1[nH]c2c(c1C)C(=O)CC(c1cc(OC)ccc1OC)C2 (configuration not stated) | – | – | – | 47
COc1ccc(CNc2nccn3c(-c4cccc5ccccc45)cnc23)cc1 | 2.2 | – | – | –
O=C(Nc1ccc(Cl)c(Cl)c1)c1ccc2c(c1)C(=O)N(c1cccc3ccccc13)C2=O | – | – | – | –
CC(=O)c1ccc(NC(=O)CNc2cccc(Cl)c2)cc1 | – | – | – | –
c1csc(-c2cn3ccc4ccccc4c3n2)c1 | 2.5 | – | – | –
Cc1ccc(S(=O)(=O)N/N=C/c2cc([N+](=O)[O-])ccc2O)cc1[N+](=O)[O-] | – | – | – | –
O=C(c1c[nH]c2ccc(S(=O)(=O)N(CCCN3CCOCC3)Cc3ccco3)cc2c1=O)N1CCc2ccccc21 | – | – | – | –
N#CC1=C(SCC(=O)Nc2ccccc2)NC(=O)CC1c1ccccc1 (configuration not stated) | – | – | – | 32
CCOC(=O)C1=C(C)NC(C)=C(C(=O)OCC)C1c1ccccc1F | 2.1 | – | – | –
Cc1ccc2c(c1)Oc1ccc(NC(=O)c3ccc(O)cc3)cc1C(=O)N2 | – | – | – | –
O=C(/C=C/Nc1cccc(O)c1)c1ccc(Cl)cc1 | – | – | – | 96.8
O=C1CCCN1CCCNc1nc(Nc2cnccn2)nc2c1ncn2CCN1CCCC1=O | – | – | – | –
COc1ccc(N2C(=O)/C(=C/c3ccc(N(C)C)cc3)NC2=S)cc1 | – | – | – | –
O=C(/C=C/c1ccco1)N1CCN(c2ccc(-c3ccccn3)nn2)CC1 | – | – | – | –
O=C1Nc2ccccc2/C1=N/n1c(-c2ccccc2)nc2ccccc2c1=O | – | – | – | 32
CNC(=O)/C(=C\c1ccc([N+](=O)[O-])cc1)NC(=O)c1ccco1 | – | – | – | –
Cc1ccc(C)c(-n2nnnc2SCC(=O)O)c1 | – | – | – | –
Cc1ccc2nc(NC(=O)c3ccco3)sc2c1 | – | – | – | 78
O=C(CCCOc1ccc(Cl)cc1Cl)Nc1ncn[nH]1 | – | – | – | –
Cc1ccc(-c2nc(CSCC(=O)N3CCN(c4ccccn4)CC3)c(C)o2)cc1 | – | – | – | 40
SMILES | FBW7 activator | GPR151 activ | MITF primary | TEAD-YAP block
Cc1ccc(NC2OC(CO)C(O)C(O)C2O)cc1C (configuration not stated) | – | – | – | –
Cc1oc(-c2ccc(Cl)cc2)nc1CSCC(=O)NC1CC1 | – | – | – | –
Cc1ccc(Cl)c(Oc2ccc([N+](=O)[O-])cc2S(N)(=O)=O)c1 | – | – | – | –
Cn1c(C(=O)NCCCN2CCCC2)cc2sccc21 | – | – | – | –
CNC(=O)N(C1=NCC(C)S1)c1cccc(Cl)c1 (configuration not stated) | – | – | – | 40
CNc1nc(-c2ccc3c(c2)CC(C)N3S(C)(=O)=O)cs1 (configuration not stated) | – | – | – | 44
CCOC(=O)c1ccc(NC(=O)CN2C(=O)CC(C)(C)S(=O)(=O)c3ccccc32)cc1 | 5.2 | – | – | –
CCc1nc2ccccc2n1CC(O)COc1ccc(C(=O)OC)cc1 (configuration not stated) | – | – | – | –
